As usually defined, the inhibition is the relative decrease from the control value, in per cent.

“And” between values parts separate entries of the source, which are not always exact repeats. Identical values can stand only once. Among all 290,000 compounds or so, about 11,000 (3.8%) were called active.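 The calls were made as follows: active = mean replicate inhibition above about 79%, with every replicate also reaching it (limit read from the data); inconclusive = only one of the two criteria met; inactive = mean below limit and not every replicate reaching it.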 Only a selection was taken, and actives are over-represented in it overall.

In this assay the target is FAD-linked sulfhydryl oxidase ALR (Homo sapiens) (UniProt P55789). Description: ALR-catalysed DTT oxidation blockers – biochemical, H2O2 detection, HRP-luminol luminescence, single point, primary screen (AID 485317). Conditions: purified ALR, stronger effect = higher value, concentration not given here.
FAD-linked sulfhydryl oxidase ALR (Homo sapiens), sequence (P55789 whole entry, looked up): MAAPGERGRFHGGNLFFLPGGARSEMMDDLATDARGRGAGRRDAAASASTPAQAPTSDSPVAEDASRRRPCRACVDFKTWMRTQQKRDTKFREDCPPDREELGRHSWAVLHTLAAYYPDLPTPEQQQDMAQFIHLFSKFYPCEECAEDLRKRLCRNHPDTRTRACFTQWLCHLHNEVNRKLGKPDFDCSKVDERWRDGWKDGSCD
On to `Cc1[nH]n(-c2ccc([N+](=O)[O-])cc2)c(=O)c1C=NCCN1CCN(C(=O)c2ccccc2F)CC1`, for which the inhibition is -0.584% (inactive).

Turning to `Cc1ccc(CNC(=O)c2c(-c3ccccc3)noc2C)cc1`, the inhibition is -6.06% (inactive).

For the compound `Cc1ccc2c(c1)C1CN(C)CCC1N2S(=O)(=O)c1cccc(F)c1` (centres undefined), the inhibition is 22.1% (inactive).

With `CCCCC(CC)CNC(=O)CCCCn1c(=O)[nH]c2ccsc2c1=O` (centres undefined), the inhibition was -6.66% (inactive).

Regarding `CCN(CC(=O)Nc1ccc(OC)cc1)C(=O)CSCc1ccc(C)cc1`, the inhibition was -1.67% (inactive).

As for `CN(N)c1nc(N2CCCC2)nc(N2CCCC2)n1`, the inhibition is -6.99% (inactive).

For `Oc1cc2c(cc1O)CN(C(=S)NCCc1ccc(Cl)cc1)CCC2`, the inhibition is 97.9% (active).

Turning to `Cc1ccc(-n2[nH]c(C)c(/C=N/N3C(=O)c4cccc5cccc(c45)C3=O)c2=O)cc1`, the inhibition is -15.1% (inactive).

As to `COc1ccc(C(c2nnnn2Cc2cccs2)N2CCN(c3ccccc3)CC2)cc1OC` (centres undefined), the inhibition was 8.5% (inactive).

Regarding `COc1cccc(OC)c1C(=O)N1CCN(Cc2cccnc2)CC1`, the inhibition was 6.59% (inactive).

Turning to `CC(C)Oc1ccc(S(=O)(=O)N2CCOCC2)cc1NC(=O)C1CCCC1`, the inhibition was 0.587% (inactive).

As for `CC(OC(=O)CN1C(=O)c2ccccc2C1=O)C(=O)c1ccccc1` (centres undefined), the inhibition is 4.65% (inactive).

Consider `Cn1c(Cn2nnc3ccccc32)nnc1SCC(=O)c1ccccc1F`, for which the inhibition was 25.7% (inactive).

In the case of `Cc1cc(C)cc(-c2nnc(SCC(=O)NC3CC3)o2)c1`, the inhibition is -0.0792% (inactive).

As for `CC(=O)Nc1ccc(NC(=O)COC(=O)C2CCC(C(C)(C)C)CC2)cc1` (centres undefined), the inhibition is -2.92% (inactive).

For `Cc1nc2ccccc2c(=O)n1-c1ccc(NS(=O)(=O)c2ccc(F)cc2F)cc1`, the inhibition is -10.6% (inactive).

With `O=C1CCc2cc(S(=O)(=O)Nc3ccc(C(F)(F)F)cc3)cc3c2N1CC3`, the inhibition was -0.668% (inactive).

For the compound `Cc1nn(C)c(C)c1Sc1ccccc1N`, the inhibition was 99.2% (active).

For `CCn1c(SCc2ccccc2)nc2c(c1=O)SCC2`, the inhibition is 90.4% (active).

For the compound `CCCCNC(=O)CSc1nccn1Cc1ccccc1`, the inhibition is 11.9% (inactive).

For `CC(C)c1ccc(NC(=O)COC(=O)c2ccc(CN3CCCC3=O)cc2)cc1`, the inhibition is -43.2% (inactive).

Turning to `O=C(OCC(=O)N1CCCCCC1)c1ccc(Cl)nc1`, the inhibition is 8.08% (inactive).

For `Cn1c(=O)[nH]c(=O)c2c1[nH]c(=S)n2Cc1ccccc1`, the inhibition was 86.9% (active).

As for `COc1cc(N/C=C2\CC(=O)NC(C)=C2C#N)cc(OC)c1OC`, the inhibition is 97.1% (active).

Take `CCCCN(C(=O)CCNC(=O)NC12CC3CC(CC(C3)C1)C2)c1c(N)n(CCCC)c(=O)[nH]c1=O`: the inhibition was -9.44% (inactive).

Turning to `CCNC(=S)N(CCc1c(C)[nH]c2ccc(C)cc12)Cc1ccco1`, the inhibition is 69.2% (inactive).

As to `CCC1(c2ccccc2)NC(=O)N(CC(=O)c2ccc3c(c2)OCO3)C1=O` (centres undefined), the inhibition was 0.023% (inactive).

For the compound `COc1ccc(S(=O)(=O)N2CCN(C(C)C(=O)Nc3ccc(C(C)C)cc3)CC2)cc1` (centres undefined), the inhibition was -3.15% (inactive).

Consider `CCc1nnc(NS(=O)(=O)c2ccc(NC(=O)c3cccc(OC(F)(F)C(F)F)c3)cc2)s1`, for which the inhibition is 88.3% (active).

For the compound `O=C1CCCC(O)=C1N=Nc1ccc2ncsc2c1`, the inhibition was 97.4% (active).

Take `O=C(Nc1ccc(C(F)(F)F)cc1)c1cccc(-n2cnnn2)c1`: the inhibition was -5.63% (inactive).

As to `O=[N+]([O-])c1ccc(S(=O)(=O)Nc2cccc(-c3ccc(N4CCCC4)nn3)c2)cc1`, the inhibition is 0.216% (inactive).

`CC(=NCc1ccco1)C1=C(O)c2ccccc2C1=O`: the inhibition was 2.24% (inactive).

Consider `CCN1C(=O)[C@H]2[C@@H](c3ccc(-c4ccc(OC)cc4)cc3)N[C@@](Cc3ccccc3)(C(=O)OC)[C@H]2C1=O`, for which the inhibition is 3.62% (inactive).

`CCn1c(COc2ccccc2)nnc1SCC(=O)Nc1ccc2c(c1)OCCO2`: the inhibition is -3.91% (inactive).

On to `CCCCN1C(N)=NC[C@@H]1CC1CCCCC1`, for which the inhibition is 98.3% (active).

As for `COc1ccccc1-n1ccnc1SCC(=O)NC(C)(C)C`, the inhibition was 17.9% (inactive).

For `Cc1cc(C)c2c(=O)[nH]c(SCC(=O)Nc3ccc(Br)cc3)nc2n1`, the inhibition is -7.51% (inactive).

Turning to `Cc1ccc2nc(NC(=O)C3CSC4(C)CCC(=O)N34)sc2c1` (centres undefined), the inhibition was -0.552% (inactive).

`Cc1ccc(NC(=O)C2CC(=O)N(c3ccc4c(c3)OCCO4)C2)cc1S(=O)(=O)N1CCCCCC1` (centres undefined): the inhibition was -0.304% (inactive).

On to `COc1ccc(CCNC(=O)C(=O)NCC2CCCN2S(=O)(=O)c2cccs2)cc1OC` (centres undefined), for which the inhibition is -2.42% (inactive).

`CN(C)c1ccc(/C=N/N(Cc2ccccc2)c2ccccc2)cc1`: the inhibition was -4.17% (inactive).

In the case of `C=CCn1c(P(C)(=O)O)nc2ccccc21`, the inhibition is -17.7% (inactive) and -5.83% (inactive).

`COC(=O)c1c(-c2ccc(C)cc2)csc1N`: the inhibition was 97.8% (active).

`Cc1ccsc1C(=O)OCC(=O)NCCc1ccccc1`: the inhibition is -5.18% (inactive).

`CCOc1ccc(CCNC(=O)C2=C(C)C(=O)OC23CCC(C)CC3)cc1OCC` (centres undefined): the inhibition was -1.93% (inactive).

On to `COc1cccc(-c2nc(CS(=O)CC(=O)NCc3ccc(F)cc3)c(C)o2)c1` (centres undefined), for which the inhibition was 98.8% (active).

Turning to `COc1ccc(C(CNC(=O)c2ccc(NS(=O)(=O)c3ccc(F)c(C)c3)cc2)N(C)C)cc1` (centres undefined), the inhibition is -5.64% (inactive).

For `CCCc1ccc(OCC(O)CN2CCN(CCO)CC2)cc1` (centres undefined), the inhibition was -1.03% (inactive).

`COc1ccc(C(=O)NC2CC(C)(C)Cc3c2cnn3-c2ccccc2)c(OC)c1` (centres undefined): the inhibition was 0.864% (inactive).

Consider `COc1ccccc1OCc1nc2ccccc2s1`, for which the inhibition was 2.66% (inactive).

Consider `CC(=O)Nc1cccc(-c2csc(Nc3cccc(C)n3)n2)c1`, for which the inhibition was -4.7% (inactive).

Regarding `O=C(c1cc(-c2ccco2)nc2ccccc12)N(Cc1nnc(-c2ccc(Cl)cc2)o1)C1CC1`, the inhibition was 2.44% (inactive).

With `O=C(CN1CCN(S(=O)(=O)c2cccc(Cl)c2)CC1)N1CCCCC1`, the inhibition was 14.4% (inactive).

With `O=C(Cc1ccc(S(=O)(=O)N2CCOCC2)s1)N1CCN(c2ccc(C(F)(F)F)cc2[N+](=O)[O-])CC1`, the inhibition was -1.8% (inactive).

As for `O=C(Nc1ccc(N2CCOCC2)cc1)c1cccc(S(=O)(=O)N2CCOCC2)c1`, the inhibition was 13.1% (inactive).

Take `Cc1ccc(NC(=O)CN(C)C(=O)c2ccc(Cl)c(S(=O)(=O)NCc3ccco3)c2)cc1`: the inhibition was -3.45% (inactive).

`c1ccc2c(CNn3cnnc3)cccc2c1`: the inhibition is -6.4% (inactive).

As for `Cc1ccc(C)c(NC(=O)CN(C)C(=O)COc2ccc3ccccc3c2)c1`, the inhibition was -13.6% (inactive).

Consider `Cc1ccc(CNC(=O)c2cccc3c2C(=O)c2ccc(N4CCC(C)CC4)cc2S3(=O)=O)cc1`, for which the inhibition is 3.52% (inactive).

As to `Fc1cccc(Cl)c1CSc1ccc(-c2ccco2)nn1`, the inhibition is 98.3% (active).

Regarding `CCOC(=O)CSC1=C(C#N)C(c2ccco2)C(C(=O)OCc2ccccc2)=C(C)N1` (centres undefined), the inhibition is -2.61% (inactive).

In the case of `C=C(C)COc1ccc(-c2n[nH]c(C)c2-c2ccccc2OC)c(O)c1`, the inhibition was -0.153% (inactive).

For the compound `Cc1ccc(Cc2cnc(N)s2)o1`, the inhibition is 99.1% (active).

For `Cc1ccc2nnn(Cc3cccc(C(C)(C)C)c3O)c2c1`, the inhibition is 14.7% (inactive).

Take `O=C1N[C@H](Cc2ccccc2)C(=O)N[C@H]1Cc1cn(S(=O)(=O)c2ccccc2)c2ccccc12`: the inhibition was -2.64% (inactive).

For `Cc1nn(Cc2ccccc2)c(C)c1CNC(=O)c1ccc(F)c(S(=O)(=O)N2CCOCC2)c1`, the inhibition was -0.911% (inactive).

With `COc1ccc(NC(=O)CSc2nnc(C3CC3)n2C)cc1S(=O)(=O)N1CCCCC1`, the inhibition was -0.755% (inactive).

For the compound `O=C(Nn1cnnc1)c1ccc([N+](=O)[O-])cc1`, the inhibition is -3.87% (inactive).

As for `O=C(c1cc(-c2ccc(O)cc2)on1)N1CCCc2ccccc21`, the inhibition was 98.8% (active).

On to `COc1ccc(Cl)cc1C(=O)Nc1ccc(N(C)C(C)=O)cc1`, for which the inhibition was -1.72% (inactive).

For `COc1cc(OC)c(C(=O)Nc2ccccc2-c2ccccc2)cc1OC`, the inhibition was -1.64% (inactive).

As for `COc1cc(OC)c(C(=O)Nc2ccc(N(C)C)cc2)cc1OC`, the inhibition is 99.6% (active).

As to `Cc1ccccc1SCC(=O)OCC(=O)N1CC(=O)Nc2ccccc21`, the inhibition was -7.18% (inactive).

In the case of `COc1ccc(-n2ncc3c(SCC(=O)NNC(C)=O)ncnc32)cc1`, the inhibition is -1.15% (inactive).

On to `COC(=O)CSc1ncnc2c1cnn2-c1ccc(C)cc1C`, for which the inhibition is 96.9% (active).

`Cc1ccc(-n2ncc3c(=O)[nH]cnc32)c(C)c1`: the inhibition is -6.83% (inactive).

As to `Cc1cc(N2CCCC2)ccc1NC(=O)COc1ccc(Cl)cc1`, the inhibition is -0.012% (inactive).

In the case of `Cc1cc(C(C)(C)C)cc(C)c1N`, the inhibition was -3.27% (inactive).

For the compound `O=C(CCCN1C(=O)/C(=C\c2ccccc2)SC1=S)Nc1ccccc1O`, the inhibition was 1.84% (inactive).

For `O=C(CSc1nnc(-c2cccs2)n1Cc1ccco1)c1ccc2c(c1)OCO2`, the inhibition was 0.1% (inactive).

For the compound `CC(=O)c1ccc(-c2nnc(CCC(=O)N(C)Cc3cnc4ccccn34)o2)s1`, the inhibition is 96.1% (active).

`O=C1NC(c2cccc(Cl)c2)Nc2ccccc21` (centres undefined): the inhibition was 0.575% (inactive).

Turning to `COc1cc2cc(C(=O)N/N=C/c3cccc(OC)c3OC)[nH]c2cc1OC`, the inhibition was 15.9% (inactive).

Regarding `C#CCN(N(C)c1ncc(C(F)(F)F)cc1Cl)S(=O)(=O)c1ccc2ccccc2c1`, the inhibition is 89.2% (active).

As to `O=C(Nc1cccc(S(=O)(=O)N2CCCC2)c1)c1cncc(Br)c1`, the inhibition was -0.493% (inactive).

Consider `COc1cccc(-c2ccc(SCC(=O)N3CCN(c4ccccc4)CC3)nn2)c1`, for which the inhibition was 88.3% (active).

As for `COc1ccc(S(=O)(=O)Nc2c(C)n(C)n(-c3ccccc3)c2=O)cc1`, the inhibition is -9.38% (inactive).

Turning to `C/C=C/c1ccc(OCC(=O)NNC(=O)CN(C)S(=O)(=O)c2ccc(C)cc2)c(OC)c1`, the inhibition is -17.6% (inactive).

Turning to `CCOC(=O)c1c(-c2cccc(N)c2)cn2ccccc12`, the inhibition was 99% (active).

Consider `Cc1c(C(=O)N2CCCc3ccccc32)oc2ccccc12`, for which the inhibition is 1.77% (inactive).

As for `O=C(COc1ccc2oc3c(c2c1)CCCC3)Nc1ccccn1`, the inhibition is -9.11% (inactive).

Take `O=C1CC(NNc2ccccc2)C(=O)N1c1cccc(Cl)c1` (centres undefined): the inhibition was 98% (active).

For `Cc1ccc(N2C(=O)C3CC3C2=O)cc1` (centres undefined), the inhibition is -2.01% (inactive).
